High-throughput results deposited in PubChem BioAssay by National Center for Advancing Translational Sciences (NCATS).
Rows were chosen to be rich in hits. Some 12% of all compounds tested hit in one or more screens of this group.
PLK1 PBD inh: inhibitors of human PLK1 polo-box domain binding. P53350. Plk1 PBD binding of FITC phosphopeptide, fluorescence polarization. Potency, µM, inactives show max response, negative = inhibition, actives largely listed as inhibitors. 360,000 tested, 2.8% active; further: series mostly up to about 57 µM; on the % scale 0 is the no-effect control and ±100 the full control effect; nearly all actives have a fitted effect of over 65% in size
G9a inh: blocks human histone lysine methyltransferase G9a; Q96KQ7; G9a H3K9 monomethylation, AlphaScreen, 2 h; Potency, µM (titrated, usually from 102 µM), for inactives: top-dose activity, negative = inhibition, hits mostly inhibitors; 350,000 tested, 8.8% active; further: on the % scale 0 is the no-effect control and ±100 the full control effect; nearly all actives have a fitted effect of over 75% in size
Target sequence (Q96KQ7 913-1193 limits assumed): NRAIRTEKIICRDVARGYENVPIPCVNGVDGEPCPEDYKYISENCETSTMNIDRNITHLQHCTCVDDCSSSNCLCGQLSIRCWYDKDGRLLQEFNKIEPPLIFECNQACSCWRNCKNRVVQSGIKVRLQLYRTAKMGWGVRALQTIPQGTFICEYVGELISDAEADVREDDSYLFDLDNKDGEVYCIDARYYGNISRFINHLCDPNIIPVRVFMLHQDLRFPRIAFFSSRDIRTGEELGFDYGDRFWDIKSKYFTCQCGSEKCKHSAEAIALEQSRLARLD
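Readings reflect AlphaScreen signal from monomethyl-H3K9 antibody detection. HMT at 20 nM; substrate b-H3K9 500 nM; cofactor SAM 20 uM; 2 h RT reaction; compounds tested as titrations in qHTS with 15 min preincubation.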
Sfp inh: Sfp phosphopantetheinyl transferase inhibition; Potency, µM, for inactives: largest response in the series, negative = inhibition, hits mostly inhibitors; 310,000 tested, 3.5% active; Biochemical Sfp PPTase activity, qHTS; Q9F4F7;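 further: the enzyme is Sfp with the accession as filed and its product quenches rhodamine fluorescence; 0% = enzyme reaction without inhibitor and -100% = no enzyme wells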
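Buffer: 50 mM Hepes-Na pH 7.6, 10 mM MgCl2, 0.01% Nonidet P-40, 0.01% BSA. Enzyme 15 nM, pre-exposed to compound 15 min; substrates then added and fluorescence change tracked over 30 min.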
JMJD2A Tudor inh: blocks the human JMJD2A Tudor domain. O75164. AlphaScreen JMJD2A-Tudor / H3K4me3 peptide binding. Potency, µM (highest dose often 114 µM), for inactives: top-dose activity change, negative = inhibition, usual class: inhibitors. 390,000 tested, 4.4% active. AID 504339; further: on the % scale 0 is the no-effect control and ±100 the full control effect; nearly all actives have a fitted effect of over 50% in size
HP1b binding inh: HP1-beta chromodomain-methylated histone interaction inhibition | Potency, µM (highest dose often 114 µM), without a hit: at the top dose activity change, negative = inhibition, hits mostly inhibitors | AlphaScreen HP1-beta / biotin-H3K9me3 peptide binding | P83916 | 390,000 tested, 0.56% active; further: nearly all actives have a fitted effect of over 70% in size
Target sequence (P83916 whole entry, looked up): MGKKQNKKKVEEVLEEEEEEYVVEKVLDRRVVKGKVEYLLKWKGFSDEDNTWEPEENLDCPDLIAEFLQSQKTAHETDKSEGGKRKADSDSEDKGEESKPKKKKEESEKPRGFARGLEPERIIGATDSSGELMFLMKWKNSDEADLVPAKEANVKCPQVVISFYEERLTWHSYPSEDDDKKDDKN
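AlphaScreen: HP1-beta (50 nM) preformed 30 min with biotin-H3(1-18)K9me3 peptide (50 nM) in PBS pH 7.4, 0.01% Tween-20. Compound added for 30 min at RT, then streptavidin donor/nickel chelate acceptor beads (10 ug/mL) for 30 min.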
BAZ2B block: inhibitors of human BAZ2B bromodomain | AlphaScreen BAZ2B-H3K14Ac peptide displacement | Potency, µM (doses to about 114 µM), inactives show at the highest dose activity change, negative = inhibition, hits mostly inhibitors | 360,000 tested, 4.4% active | AID 504333; further: on the % scale 0 is the no-effect control and ±100 the full control effect; nearly all actives have a fitted effect of over 60% in size
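Compounds, titrated to a top concentration of 110 uM, were incubated 30 min at room temperature with preformed BAZ2B/acetyl-K14 H3 peptide complex (50 nM each). Proximity signal was measured by AlphaScreen after 20 min with beads.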
* marks the source's active call; other numbers are inactive results; ? = inconclusive; / = no result given; ! = not active in a repeat; [ ] = dose if it differs, or a comment. The call rests on the fitted dose curve; in most records, active means well fitted curve in the direction sought with a large enough effect; inconclusive means small, poorly fitted or top-dose-only effect, or another doubt; inactive means no such curve, though single readings can be large; an effect the other way counts as inactive or inconclusive. Potency means the concentration at half of the fitted maximal effect.

SMILES	PLK1 PBD inh	G9a inh	Sfp inh	JMJD2A Tudor inh	HP1b binding inh	BAZ2B block
O=c1[nH]c(=S)[nH]c(O)c1N=Nc1cc2c(cc1[N+](=O)[O-])OCO2	-14%	50µM*	10%	-12%[57.1 µM]	-26%	-31%
CCC1CCCCN1CC(=O)c1ccc(OC(F)F)cc1 (stereo not given)	3%	14µM*	?	-1%	53%	1%
O=C(N/N=C/c1c(O)n(C2CCCCC2)c(=S)[nH]c1=O)c1ccccc1O	?	75%[59 µM]	-13%	7%	45%	79µM*
COc1cc(CN2CCN(C(=O)COc3ccccc3)CC2)cc(OC)c1OC	1%	?	-23%	3.2µM*	-20%	?
CC(C)COC(=O)OCN1C(=O)CN(CCN2CC(=O)N(COC(=O)OCC(C)C)C(=O)C2)CC1=O	-8%	13µM*!	18%	-7%	48%	1%
Cc1ccc2c(c1)CC1(CN2C)C(=O)NC(=O)N(c2ccc(C)c(C)c2)C1=O (stereo not given)	-19%	8.9µM*	-8%	-16%	34%	-23%
CCOC(=S)SSC(=S)OCC	/	?	5.6µM*	/	/	/
NC(Cn1ccc(=O)[nH]c1=O)C(=O)O (stereo not given)	/	11%[12.7 µM]	/	/	/	/
N#Cc1cccc(NC(=O)CSc2nc3c(cc2C#N)N2CCC3CC2)c1	/	-2%[59 µM]	/	14%	29%	-2%
CCCCn1c(O)c(C=NCCCN(CC)CC)c(=O)[nH]c1=O	-4%	16%[59 µM]	5%	-11%	20%	/
Brc1c(NC2=NCCN2)ccc2nccnc12	/	19µM*!	-8%	/	/	1%
CCCN(CCC)[C@@H]1CCc2c(OC)cccc2[C@@H]1C	/	15%[59 µM]	6%	/	/	/
Cc1ccc2c(CN3CC=C(c4ccccc4)CC3)cc(=O)oc2c1C	-20%	50µM*	-5%	-24%	13%	-1%
Brc1ccccc1CNCCc1ccc2c(c1)OCO2	-9%	/	-22%	3.2µM*	?	?
CN1C(=O)C(C2(C#N)CCCCC2)C(=O)N(C)C1=O	-14%	50µM*	10%	-11%	42%	12%
Cc1cccc(N2C(=O)/C(=C/c3ccc(N4CCN(C)CC4)o3)C(=O)NC2=S)c1C	75%	45µM*	63µM*	?	-32%	-63%
CSCC[C@H](NC(=O)[C@H](CC(C)C)NC(=O)[C@@H](Cc1cnc[nH]1)NC(=O)[C@H](Cc1ccccc1)NC(=O)[C@@H](Cc1ccccc1)NC(=O)[C@@H](N)Cc1ccc(O)cc1)C(N)=O	/	/	10%	/	/	/
NC(=S)/N=C/c1c(O)[nH]c(=O)[nH]c1=O	-18%	79µM*	-18%	-26%	12%	-12%
C=CCN1C(=O)NC(=O)/C(=C/c2ccc(N(C)C)c(Br)c2)C1=O	6.7µM*	16µM*	50µM*	-12%	33%	-33%
O=C1NC(=O)C(CCc2ccncc2)(CCc2ccccn2)C(=O)N1c1ccc(Br)cc1 (stereo not given)	-13%	2%[12.7 µM]	5%	-10%	37%	89µM*
CCCCCCCCCc1ccc(O)cc1	/	/	11%	/	/	/
CCS(=O)(=O)C(C)(C)S(=O)(=O)CC	/	-38%[12.7 µM]	14%	/	/	/
COc1ccccc1CN1CCN(C(=O)COc2cccc(C)c2)CC1	-7%	?	-25%	32µM*	?	50µM*
O=C(CS(=O)C(c1ccccc1)c1ccccc1)NO (stereo not given)	/	3%[12.7 µM]	-12%	/	/	/
N#C/C(=C(/O)c1ccc(S(=O)(=O)N(CCCl)CCCl)cc1)c1nc2ccccc2[nH]1	-3%	23%[12.7 µM]	27%	-16%	58%	-11%
NC[C@@H]1O[C@H](O[C@H]2[C@@H](O)[C@H](O[C@@H]3[C@@H](O)[C@H](N)C[C@H](N)[C@H]3O[C@H]3O[C@H](CO)[C@@H](O)[C@H](O)[C@H]3N)O[C@@H]2CO)[C@H](N)[C@@H](O)[C@@H]1O	/	9%[59 µM]	22%	/	/	3%
COc1cccc(-c2cc(C(=O)Nc3cnn(Cc4ccc(Cl)cc4Cl)c3)no2)c1	/	11%[59 µM]	/	-5%	54%	0%
Cc1c(C)n(O)c2ccc3nonc3c12	19µM*	?	-11%	-14%	14%	-13%
